Test results from ChEMBL document CHEMBL4513216, “Probing the Open Global Health Chemical Diversity Library for Multistage-Active Starting Points for Next-Generation Antimalarials” (ACS Infect Dis, 2020).
Screen size: about 69,000 compounds; about 8,600 (12%) showed an effect of 50% or more. What follows is part of a selection rich in strong results, with near analogues and random picks from the rest.

system: Plasmodium berghei; experiment: Screen against P. berghei liver stage (PbLuc), transformed with Luciferase, at 10uM; assay type: functional, HepG2; details: tested at 10 uM

Structure (SMILES) | INHIBITION [%]
COc1ccc(CN2CCC(O)CC2)c(OC)c1 | 1.81
CCc1nnc(CN2CCC(C3CCCCCN3C(C)=O)CC2)o1 (configuration not stated) | 40.6
CN1CCOC(CNCc2ccccc2OCc2ccccn2)C1 (configuration not stated) | -10.193
O=C(CN(Cc1ccccc1)CC1CCOCC1)NC(=O)NC1CC1 | 55.1
Cn1nc(C2CCN(C(=O)Cc3ccsc3)CC2)c2cccnc21 | 28
CSCCc1ccc(NC(=O)NCc2ccnc(N(C)C)c2)cc1 | 72.85
Cc1ccnc(C2CCN(CCCOc3ccccc3F)C2)n1 (configuration not stated) | 13.5
O=C(CCc1ccsc1)NCC1CCN(Cc2cccs2)CC1 | 14.6
Cc1nn(C)c(C)c1CC(=O)N1CCCC(n2ccnc2C)C1 (configuration not stated) | 23.7
Cc1cc(C)n(CCCNC(=O)[C@@H](C)NC(=O)OC(C)(C)C)n1 | 15.8
Cn1nc(COc2cncnc2)c2c1CCN(Cc1ccccn1)C2 | 24.9
CCC(CN1CCOCC1)n1cncc1-c1ccc2c(c1)CCCN2C (configuration not stated) | 39.7
O=C([C@@H]1C[C@@H]2CCN(c3cccc(F)c3)C[C@H]2O1)N1CCCC1 | 42.1
COC(=O)c1cccc(CNC(=O)CC(F)(F)F)c1 | 51.4
Cc1nc(CN2CCCc3cc(OC(F)(F)F)ccc32)oc1C | 37.9
COCCN1C(=O)CCC12CCC(NCc1nccs1)CC2 (configuration not stated) | 10.5
Cc1c(O)cccc1C(=O)N1CCCC2(C1)C(=O)N(C)c1ccccc12 (configuration not stated) | 17.7
CCOCC1CN(C(=O)COc2ccccc2)Cc2cn(C)nc21 (configuration not stated) | 5.96
Cc1nc(C)n(CC2CCCN2Cc2nc3ccccc3o2)n1 (configuration not stated) | 33.8
O=C1CNc2ncnc(Nc3cccc(Cn4cccn4)c3)c2N1 | 46.1
Cc1ccc(-c2nc(CN3CCN(C(=O)C4CC4)CC3)cs2)o1 | -34
CNC(=O)[C@@H]1[C@@H](OC(=O)Nc2ccccc2)C(=O)N(C)C12CCNCC2 | 35.8
O=C(c1cscn1)N1CCN2C[C@H](OCc3cccnc3)C[C@H]2C1 | 33

Structure (SMILES) | INHIBITION [%]
O=C(c1cn(-c2ccc(C(F)(F)F)cn2)nn1)N1CCCCCC1 | 46.1
Cc1nn(C)c2nc(N(CCN(C)C)C3CCCC3)sc12 | 53
O=C(NCC1CCCO1)N1CCN(Cc2ccc3c(c2)CCO3)CC1 (configuration not stated) | -21.5
Cc1cccc(CN2CCCn3c(nnc3Cn3cccn3)C2)n1 | -23
CCCC1CCCN(C(=O)Nc2ccc(F)c(C(N)=O)c2)CC1 (configuration not stated) | 53.8
COc1ccc(OC)c(-c2nc(CN(C)Cc3nonc3C)c(C)o2)c1 | -28
COc1ccc(C(NCc2ccc(C#N)cc2)C2CC2)cc1 (configuration not stated) | -22.3
CC(C)c1nc(C2CCCN(C(=O)CCCn3cccn3)C2)no1 (configuration not stated) | -29.8
CS(=O)(=O)NCCCN1CCCC1c1ccccc1 (configuration not stated) | 9.25
COCCC(=O)N1CCn2c(COCC3CC3)cnc2C1C (configuration not stated) | 51.2
CN1C[C@@H](N)C[C@H]1C(=O)N1CCC(CCCc2ccccc2)CC1 | 55.9
CCc1cnc(N2CC[C@H]3[C@H]2CC(=O)N3c2cccnc2)nc1 | -34.7
CCCN(C)S(=O)(=O)N1CCCC1c1ccco1 (configuration not stated) | 10.47
O=c1cc(Cn2ccnc2)nc2n1CCCN(Cc1cccs1)C2 | 53.4
Cc1cc(C(=O)NCC2(C(N)=O)CCOCC2)nn1C(C)(C)C | 0.705
COc1cc(C)cc(OC)c1C(C(=O)O)N(C)Cc1c(C)nn(C)c1C (configuration not stated) | 9.56
O=C(NC1CC1)c1nc(Cn2c(C(F)F)nc3ccccc32)no1 | 54.8
Nc1nccc(N2CCNC(C(=O)NCc3ccccn3)C2)n1 (configuration not stated) | 52.6
N#Cc1c(F)cccc1N1CCN(C(=O)Nc2nncs2)CC1 | -7.53
Cc1c(F)cccc1S(=O)(=O)NCCN | 4.3
CN(C)C(C(=O)NCc1cc(C(C)(C)C)n[nH]1)c1ccc(F)cc1 (configuration not stated) | 50.2
C=C(Cl)CN1CCC(C(=O)c2cc(F)ccc2F)CC1 | 17.8
CC(=O)N1CCC2(CC1)c1ncc(-c3cccnc3)n1CCN2C | 58.4

Structure (SMILES) | INHIBITION [%]
CCC(C)C(=O)NCCc1nc(C(F)(F)F)cs1 (configuration not stated) | 5.42
CC(C)c1noc(CCC(=O)N2CCN(Cc3ccncc3)CC2)n1 | 37.9
CC(C)[C@H](CO)Nc1nccc(-c2c[nH]nc2-c2ccncc2)n1 | -31.5
Cn1ccc(-c2cc(C(=O)N3CCCCC3)c3ccccn23)n1 | 49.4
Cc1nc(C)n(CCNC2CCN(c3ncnc4c(C)csc34)CC2)n1 | -12.4
Cc1cccc(CN2C[C@@H]3CN(C(=O)c4ccnnc4)C[C@@H]3C2=O)c1 | 4.61
CCn1cnnc1CNC(=O)NCC(C(C)C)N1CCOCC1 (configuration not stated) | 56.8
Cc1cc(C)nc(N2CCC(C(=O)Nc3n[nH]c(C(C)C)n3)CC2)n1 | 24.7
CC1CCN(CCNC(=O)C(C)n2cncn2)CC1 (configuration not stated) | 22.3
Cc1ccccc1CN1CCC2(COCc3cnc(N(C)C)nc32)C1 (configuration not stated) | 21.8
C[C@@H](NC(=O)c1cnccn1)c1c(-c2ccc(Cl)cc2)noc1C(=O)O | 26
Cc1nc2c(c(C)c1CC(=O)NCc1ccc(F)cc1)c(=O)[nH]n2C | -12.1
CS(=O)(=O)c1cn[nH]c1C1CCCCN1C(=O)c1cnccn1 (configuration not stated) | -21.4
CC(C)c1nc(NS(=O)(=O)c2ccccc2Cl)no1 | 2.61
COc1ccccc1C(C)(C)NC(=O)c1cc(NC(C)=O)ccc1F | -52.3
CCN(C1CCN(c2cccc(F)c2C(C)=O)CC1)S(C)(=O)=O | 20.4
Cc1nc(NC(=O)N(C)Cc2ccoc2)nn1C | -10.9
CCOC(=O)N1CCN(C(=O)c2snnc2-c2ccccc2)CC1 | -7.27
Cc1nc(C2CCCN2C(=O)COc2ccccc2)ncc1C(N)=O (configuration not stated) | 52
CCc1nnc2n1CCN(C(=O)c1cc3ccc(C)cc3[nH]1)C2 | 23.7
Cc1c[nH]c(CN2CCCCC2CCn2cccn2)c(C)c1=O (configuration not stated) | 51.8
